Measurements: PMC7862700, “An all-to-all approach to the identification of sequence-specific readers for epigenetic DNA modifications on cytosine”

Legend:
Assay in all cases: DAPPL (digital affinity profiling via proximity ligation, sequencing); 10 mM Tris-HCl pH 7.5, 50 mM NaCl, 1 mM DTT, 4% glycerol, room temperature, 30 min; GST-TFs on glutathione beads, 16-mer random dsDNA library, 0.1% formaldehyde crosslink after washing; high values mean tight binding
FEV = target: T1, FEV (Homo sapiens, UniProt Q99581 1-238); settings: protein: recombinant; tags: N-terminal GST; dsDNA, one strand shown
T1 sequence: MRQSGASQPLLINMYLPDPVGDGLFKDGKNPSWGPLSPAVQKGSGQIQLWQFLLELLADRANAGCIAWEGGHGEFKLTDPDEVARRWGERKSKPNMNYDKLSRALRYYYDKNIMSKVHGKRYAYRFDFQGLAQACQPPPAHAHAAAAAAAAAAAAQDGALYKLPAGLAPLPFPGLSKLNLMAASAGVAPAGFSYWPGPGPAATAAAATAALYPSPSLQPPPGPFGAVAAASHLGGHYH
In short: (§1)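 Pools were built from human transcription factors expressed in yeast as GST fusions, captured on glutathione beads and DNA-barcoded, along with a tag-only sample. Incubation with 200 nmole of a 16-mer random double-stranded DNA library lasted 30 min at room temperature in Tris/NaCl/DTT/glycerol buffer, and was followed by washing, 0.1% formaldehyde crosslinking, proximity ligation, PCR amplification and Illumina NextSeq500 sequencing. Binding signal is the quotient of each hexamer's read frequency for a factor and its frequency for the tag-only sample.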

ETV5 = ETV5 (Homo sapiens, UniProt P41161 1-510); settings: protein: recombinant; tags: N-terminal GST; dsDNA, one strand shown
In short: as §1

HSF1 = HSF1 (Homo sapiens, UniProt Q00613 1-529); settings: protein: recombinant; tags: N-terminal GST; chain copies: 3; dsDNA, one strand shown
In short: as §1

SPIC = target: T2, SPIC (Homo sapiens, UniProt Q8N5J4 1-248); settings: protein: recombinant; tags: N-terminal GST; dsDNA, one strand shown
T2 sequence: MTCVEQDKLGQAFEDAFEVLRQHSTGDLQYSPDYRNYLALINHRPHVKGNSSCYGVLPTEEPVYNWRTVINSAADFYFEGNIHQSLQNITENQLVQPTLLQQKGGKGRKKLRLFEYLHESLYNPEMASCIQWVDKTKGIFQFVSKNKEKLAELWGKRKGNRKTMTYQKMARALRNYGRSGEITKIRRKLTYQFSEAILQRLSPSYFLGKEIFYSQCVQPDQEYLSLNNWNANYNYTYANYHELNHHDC
In short: as §1

ELF4 = ELF4 (Homo sapiens, UniProt Q99607 1-663); settings: protein: recombinant; tags: N-terminal GST; dsDNA, one strand shown
In short: as §1

ELK4 = target: T3, ELK4 (Homo sapiens, UniProt P28324-2 1-405); settings: protein: recombinant; tags: N-terminal GST; dsDNA, one strand shown
T3 sequence: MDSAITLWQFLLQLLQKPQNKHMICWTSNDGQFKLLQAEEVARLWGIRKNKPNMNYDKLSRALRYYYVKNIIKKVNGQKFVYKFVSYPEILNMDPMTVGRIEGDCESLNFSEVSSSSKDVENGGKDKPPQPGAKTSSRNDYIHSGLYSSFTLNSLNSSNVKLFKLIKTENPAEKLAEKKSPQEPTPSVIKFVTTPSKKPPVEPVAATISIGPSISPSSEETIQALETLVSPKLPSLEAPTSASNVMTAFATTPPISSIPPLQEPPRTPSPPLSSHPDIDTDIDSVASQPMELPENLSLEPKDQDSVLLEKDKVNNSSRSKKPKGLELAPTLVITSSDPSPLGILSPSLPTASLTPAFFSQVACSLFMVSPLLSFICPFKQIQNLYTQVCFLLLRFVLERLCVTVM
In short: as §1

ETV2 = target: T4, ETV2 (Homo sapiens, UniProt O00321 1-342); settings: protein: recombinant; tags: N-terminal GST; dsDNA, one strand shown
T4 sequence: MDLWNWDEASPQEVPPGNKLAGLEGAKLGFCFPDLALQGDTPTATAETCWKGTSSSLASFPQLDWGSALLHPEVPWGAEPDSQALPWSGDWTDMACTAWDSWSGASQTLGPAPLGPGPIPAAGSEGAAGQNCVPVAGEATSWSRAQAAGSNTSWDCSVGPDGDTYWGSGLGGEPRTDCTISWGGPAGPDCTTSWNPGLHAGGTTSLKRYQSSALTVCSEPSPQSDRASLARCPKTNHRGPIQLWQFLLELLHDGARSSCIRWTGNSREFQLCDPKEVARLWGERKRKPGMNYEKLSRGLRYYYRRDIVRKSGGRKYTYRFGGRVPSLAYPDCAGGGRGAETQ
In short: as §1

ELF3 = target: T5, ELF3 (Homo sapiens, UniProt P78545 1-371); settings: protein: recombinant; tags: N-terminal GST; dsDNA, one strand shown
T5 sequence: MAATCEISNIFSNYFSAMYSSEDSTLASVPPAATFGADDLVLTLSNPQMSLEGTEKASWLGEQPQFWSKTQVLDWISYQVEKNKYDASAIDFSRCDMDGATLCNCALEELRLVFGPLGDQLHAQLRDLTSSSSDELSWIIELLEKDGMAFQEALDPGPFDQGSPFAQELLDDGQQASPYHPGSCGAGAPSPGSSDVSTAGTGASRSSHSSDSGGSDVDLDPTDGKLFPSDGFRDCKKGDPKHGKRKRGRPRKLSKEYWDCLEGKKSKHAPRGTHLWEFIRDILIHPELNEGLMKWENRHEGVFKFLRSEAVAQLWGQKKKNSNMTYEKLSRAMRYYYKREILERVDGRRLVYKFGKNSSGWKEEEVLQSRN
In short: as §1

CRX = CRX (Homo sapiens, UniProt O43186 1-299); settings: protein: recombinant; tags: N-terminal GST; dsDNA, one strand shown
In short: as §1

ETV1 = ETV1 (Homo sapiens, UniProt P50549 1-477); settings: protein: recombinant; tags: N-terminal GST; dsDNA, one strand shown
In short: as §1

ERF = target: T6, ERF (Homo sapiens, UniProt P50548 1-548); settings: protein: recombinant; tags: N-terminal GST; dsDNA, one strand shown
T6 sequence: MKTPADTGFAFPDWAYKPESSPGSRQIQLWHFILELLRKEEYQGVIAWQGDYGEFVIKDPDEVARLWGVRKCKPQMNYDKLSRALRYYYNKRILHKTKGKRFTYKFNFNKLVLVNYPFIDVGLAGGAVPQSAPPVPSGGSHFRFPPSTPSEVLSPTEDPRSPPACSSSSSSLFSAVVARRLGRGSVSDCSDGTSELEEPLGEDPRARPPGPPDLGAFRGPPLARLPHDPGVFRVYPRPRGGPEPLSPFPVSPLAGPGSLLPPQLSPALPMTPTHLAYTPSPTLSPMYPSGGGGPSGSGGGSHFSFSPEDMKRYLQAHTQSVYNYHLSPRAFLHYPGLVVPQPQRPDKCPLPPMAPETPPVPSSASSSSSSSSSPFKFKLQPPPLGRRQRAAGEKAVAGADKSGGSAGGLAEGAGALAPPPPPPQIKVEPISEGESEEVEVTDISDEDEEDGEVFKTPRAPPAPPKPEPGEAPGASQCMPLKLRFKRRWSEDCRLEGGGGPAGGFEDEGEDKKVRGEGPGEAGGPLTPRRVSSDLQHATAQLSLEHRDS
In short: as §1

ETV3L = target: T7, ETV3L (Homo sapiens, UniProt Q6ZN32 1-361); settings: protein: recombinant; tags: N-terminal GST; dsDNA, one strand shown
T7 sequence: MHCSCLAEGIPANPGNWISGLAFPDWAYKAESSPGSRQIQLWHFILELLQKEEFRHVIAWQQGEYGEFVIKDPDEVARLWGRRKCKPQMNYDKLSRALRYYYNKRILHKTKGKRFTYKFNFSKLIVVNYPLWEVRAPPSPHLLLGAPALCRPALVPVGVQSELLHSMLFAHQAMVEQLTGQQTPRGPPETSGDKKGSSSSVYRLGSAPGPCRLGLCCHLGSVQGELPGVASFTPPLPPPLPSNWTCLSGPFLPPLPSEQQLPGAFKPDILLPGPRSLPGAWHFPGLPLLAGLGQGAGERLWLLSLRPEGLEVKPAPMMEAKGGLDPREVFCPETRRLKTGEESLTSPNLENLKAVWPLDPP
In short: as §1

ETS2 = target: T8, ETS2 (Homo sapiens, UniProt P15036 1-469); settings: protein: recombinant; tags: N-terminal GST; dsDNA, one strand shown
T8 sequence: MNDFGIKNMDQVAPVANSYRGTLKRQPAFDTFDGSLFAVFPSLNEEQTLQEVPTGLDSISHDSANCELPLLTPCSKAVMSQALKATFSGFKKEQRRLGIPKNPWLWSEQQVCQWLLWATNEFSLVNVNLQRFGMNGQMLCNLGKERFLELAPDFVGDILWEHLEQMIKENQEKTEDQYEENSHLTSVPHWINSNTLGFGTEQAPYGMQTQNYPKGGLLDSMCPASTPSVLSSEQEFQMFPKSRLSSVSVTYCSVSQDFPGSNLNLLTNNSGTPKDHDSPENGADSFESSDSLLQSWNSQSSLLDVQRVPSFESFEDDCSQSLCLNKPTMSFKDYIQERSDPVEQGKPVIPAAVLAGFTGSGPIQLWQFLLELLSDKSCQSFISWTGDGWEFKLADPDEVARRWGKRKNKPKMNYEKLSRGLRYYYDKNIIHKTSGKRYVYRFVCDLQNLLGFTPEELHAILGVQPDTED
In short: as §1

SPDEF = target: T9, SPDEF (Homo sapiens, UniProt O95238 1-335); settings: protein: recombinant; tags: N-terminal GST; dsDNA, one strand shown
T9 sequence: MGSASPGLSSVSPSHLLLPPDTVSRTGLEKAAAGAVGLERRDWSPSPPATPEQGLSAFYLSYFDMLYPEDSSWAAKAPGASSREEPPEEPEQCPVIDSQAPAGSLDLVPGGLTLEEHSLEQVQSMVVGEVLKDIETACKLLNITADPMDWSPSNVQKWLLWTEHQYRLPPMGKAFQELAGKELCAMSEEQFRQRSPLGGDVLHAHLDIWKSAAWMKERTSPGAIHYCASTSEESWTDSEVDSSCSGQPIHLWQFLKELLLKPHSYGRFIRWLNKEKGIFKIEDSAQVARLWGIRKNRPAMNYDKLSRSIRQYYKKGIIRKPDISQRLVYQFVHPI
In short: as §1

ETV7 = target: T10, ETV7 (Homo sapiens, UniProt Q9Y603 1-341); settings: protein: recombinant; tags: N-terminal GST; dsDNA, one strand shown
T10 sequence: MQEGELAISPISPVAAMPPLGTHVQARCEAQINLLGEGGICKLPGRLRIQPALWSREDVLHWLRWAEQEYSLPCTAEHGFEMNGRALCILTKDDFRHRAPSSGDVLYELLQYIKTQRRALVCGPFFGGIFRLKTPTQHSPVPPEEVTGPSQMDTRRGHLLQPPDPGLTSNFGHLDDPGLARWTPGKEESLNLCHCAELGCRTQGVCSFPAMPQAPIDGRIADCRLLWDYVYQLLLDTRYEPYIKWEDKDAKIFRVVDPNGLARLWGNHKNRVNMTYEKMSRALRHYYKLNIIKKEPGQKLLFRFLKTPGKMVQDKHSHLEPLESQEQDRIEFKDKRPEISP
In short: as §1

ELF5 = target: T11, ELF5 (Homo sapiens, UniProt Q9UKW6-2 1-255); settings: protein: recombinant; tags: N-terminal GST; dsDNA, one strand shown
T11 sequence: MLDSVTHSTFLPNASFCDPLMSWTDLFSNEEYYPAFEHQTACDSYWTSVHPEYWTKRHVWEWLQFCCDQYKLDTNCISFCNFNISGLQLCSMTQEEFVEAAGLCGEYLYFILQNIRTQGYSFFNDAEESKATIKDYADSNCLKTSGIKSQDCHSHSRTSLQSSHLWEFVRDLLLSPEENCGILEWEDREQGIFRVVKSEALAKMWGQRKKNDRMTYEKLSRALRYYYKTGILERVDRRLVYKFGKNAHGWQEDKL
In short: as §1

ETV3 = target: T12, ETV3 (Homo sapiens, UniProt P41162-2 1-143); settings: protein: recombinant; tags: N-terminal GST; dsDNA, one strand shown
T12 sequence: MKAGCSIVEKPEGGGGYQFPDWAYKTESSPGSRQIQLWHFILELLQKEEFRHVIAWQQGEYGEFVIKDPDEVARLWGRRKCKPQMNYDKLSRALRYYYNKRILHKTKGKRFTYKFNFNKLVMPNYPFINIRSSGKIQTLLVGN
In short: as §1

ETV6 = ETV6 (Homo sapiens, UniProt P41212 1-452); settings: protein: recombinant; tags: N-terminal GST; dsDNA, one strand shown
In short: as §1

Sequence of ETV1 (P50549 whole entry): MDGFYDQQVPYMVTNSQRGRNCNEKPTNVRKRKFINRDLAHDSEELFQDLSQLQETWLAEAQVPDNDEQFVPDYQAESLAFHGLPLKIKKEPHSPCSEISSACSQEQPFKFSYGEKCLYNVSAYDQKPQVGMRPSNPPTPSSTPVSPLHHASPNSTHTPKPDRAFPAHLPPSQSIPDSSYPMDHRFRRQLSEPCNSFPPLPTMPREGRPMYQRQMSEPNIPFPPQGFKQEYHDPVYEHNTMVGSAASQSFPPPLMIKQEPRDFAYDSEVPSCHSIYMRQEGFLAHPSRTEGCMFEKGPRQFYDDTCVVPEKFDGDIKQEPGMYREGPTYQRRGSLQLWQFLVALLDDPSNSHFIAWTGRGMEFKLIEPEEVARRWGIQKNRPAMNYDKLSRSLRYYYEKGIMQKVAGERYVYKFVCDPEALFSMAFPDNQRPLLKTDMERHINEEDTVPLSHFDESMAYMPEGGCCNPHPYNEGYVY
Sequence of HSF1 (Q00613 whole entry): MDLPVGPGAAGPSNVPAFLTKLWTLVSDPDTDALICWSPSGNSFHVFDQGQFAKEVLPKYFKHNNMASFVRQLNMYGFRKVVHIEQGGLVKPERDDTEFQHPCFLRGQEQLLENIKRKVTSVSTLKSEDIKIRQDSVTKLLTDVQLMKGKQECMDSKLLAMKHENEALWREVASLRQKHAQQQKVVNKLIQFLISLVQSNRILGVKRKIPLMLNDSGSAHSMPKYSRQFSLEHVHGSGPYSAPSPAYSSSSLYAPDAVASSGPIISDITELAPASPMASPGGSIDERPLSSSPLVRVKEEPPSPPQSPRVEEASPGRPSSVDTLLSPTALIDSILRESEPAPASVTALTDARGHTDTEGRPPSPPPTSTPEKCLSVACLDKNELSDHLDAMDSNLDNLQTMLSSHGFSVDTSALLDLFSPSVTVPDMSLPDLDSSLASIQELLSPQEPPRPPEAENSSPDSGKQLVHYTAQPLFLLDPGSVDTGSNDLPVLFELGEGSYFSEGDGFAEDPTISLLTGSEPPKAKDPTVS
Sequence of CRX (O43186 whole entry): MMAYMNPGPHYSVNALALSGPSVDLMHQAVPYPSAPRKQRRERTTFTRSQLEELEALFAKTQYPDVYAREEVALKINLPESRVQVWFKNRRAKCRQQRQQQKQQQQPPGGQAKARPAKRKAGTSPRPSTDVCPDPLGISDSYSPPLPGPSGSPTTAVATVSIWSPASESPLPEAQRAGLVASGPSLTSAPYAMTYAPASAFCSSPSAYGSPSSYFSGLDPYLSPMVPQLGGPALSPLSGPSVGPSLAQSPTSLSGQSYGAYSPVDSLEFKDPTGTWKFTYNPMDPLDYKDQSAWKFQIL
Sequence of ETV5 (P41161 whole entry): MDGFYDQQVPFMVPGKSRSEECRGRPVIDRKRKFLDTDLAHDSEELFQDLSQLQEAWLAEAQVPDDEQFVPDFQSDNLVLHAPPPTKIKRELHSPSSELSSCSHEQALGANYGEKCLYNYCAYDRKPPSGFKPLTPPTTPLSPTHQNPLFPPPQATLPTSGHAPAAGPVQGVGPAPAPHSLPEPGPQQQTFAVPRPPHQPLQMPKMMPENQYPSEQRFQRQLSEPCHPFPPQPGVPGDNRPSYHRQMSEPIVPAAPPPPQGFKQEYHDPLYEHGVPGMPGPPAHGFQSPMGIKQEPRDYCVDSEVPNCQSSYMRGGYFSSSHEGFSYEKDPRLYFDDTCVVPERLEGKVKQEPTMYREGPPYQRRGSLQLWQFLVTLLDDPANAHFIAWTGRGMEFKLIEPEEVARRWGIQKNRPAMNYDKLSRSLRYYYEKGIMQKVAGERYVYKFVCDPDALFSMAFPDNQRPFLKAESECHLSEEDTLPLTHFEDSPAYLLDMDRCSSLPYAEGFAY
Sequence of ETV6 (P41212 whole entry): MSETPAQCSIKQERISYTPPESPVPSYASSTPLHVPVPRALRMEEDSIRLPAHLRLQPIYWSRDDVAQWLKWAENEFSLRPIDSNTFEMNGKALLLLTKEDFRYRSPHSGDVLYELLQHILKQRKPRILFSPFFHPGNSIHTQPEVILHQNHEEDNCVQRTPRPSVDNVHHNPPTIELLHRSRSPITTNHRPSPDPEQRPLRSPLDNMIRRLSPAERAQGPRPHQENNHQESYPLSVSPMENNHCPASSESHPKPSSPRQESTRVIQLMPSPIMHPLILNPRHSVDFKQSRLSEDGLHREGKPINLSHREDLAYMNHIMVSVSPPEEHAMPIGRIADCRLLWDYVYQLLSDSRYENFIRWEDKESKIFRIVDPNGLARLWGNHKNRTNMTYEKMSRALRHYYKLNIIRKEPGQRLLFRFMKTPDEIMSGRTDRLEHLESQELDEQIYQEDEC
Sequence of ELF4 (Q99607 whole entry): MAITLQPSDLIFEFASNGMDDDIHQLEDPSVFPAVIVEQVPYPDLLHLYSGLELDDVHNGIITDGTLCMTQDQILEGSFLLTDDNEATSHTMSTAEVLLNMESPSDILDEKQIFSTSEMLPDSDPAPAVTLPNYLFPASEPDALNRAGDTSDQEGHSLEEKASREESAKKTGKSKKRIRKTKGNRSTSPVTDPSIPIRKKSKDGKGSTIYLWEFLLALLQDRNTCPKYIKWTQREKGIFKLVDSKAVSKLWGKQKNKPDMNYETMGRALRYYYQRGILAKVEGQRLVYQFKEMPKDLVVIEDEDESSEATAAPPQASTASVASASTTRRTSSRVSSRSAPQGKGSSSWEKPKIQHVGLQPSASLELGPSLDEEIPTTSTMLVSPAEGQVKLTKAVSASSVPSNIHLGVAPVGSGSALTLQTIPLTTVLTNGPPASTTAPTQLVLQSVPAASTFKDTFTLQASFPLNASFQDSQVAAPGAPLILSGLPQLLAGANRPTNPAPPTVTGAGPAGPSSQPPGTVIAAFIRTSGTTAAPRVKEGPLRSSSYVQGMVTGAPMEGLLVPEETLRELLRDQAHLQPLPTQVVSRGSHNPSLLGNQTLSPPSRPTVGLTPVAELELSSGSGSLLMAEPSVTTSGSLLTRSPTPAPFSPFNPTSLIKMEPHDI

## GGCTCA
FEV
  binding signal: 1.22 fold enrichment (6-mer frequency, TF over GST control)
ETV5
  binding signal: 1.22 fold enrichment (6-mer frequency, TF over GST control)
HSF1
  binding signal: 1.27 fold enrichment (6-mer frequency, TF over GST control)
SPIC
  binding signal: 1.28 fold enrichment (6-mer frequency, TF over GST control)
ELF4
  binding signal: 1.3 fold enrichment (6-mer frequency, TF over GST control)
ELK4
  binding signal: 1.15 fold enrichment (6-mer frequency, TF over GST control)
ETV2
  binding signal: 1.13 fold enrichment (6-mer frequency, TF over GST control)
ELF3
  binding signal: 1.28 fold enrichment (6-mer frequency, TF over GST control)
CRX
  binding signal: 1.53 fold enrichment (6-mer frequency, TF over GST control)
ETV1
  binding signal: 1.18 fold enrichment (6-mer frequency, TF over GST control)
ERF
  binding signal: 1.3 fold enrichment (6-mer frequency, TF over GST control)
ETV3L
  binding signal: 1.33 fold enrichment (6-mer frequency, TF over GST control)
ETS2
  binding signal: 1.19 fold enrichment (6-mer frequency, TF over GST control)
SPDEF
  binding signal: 1.15 fold enrichment (6-mer frequency, TF over GST control)
ETV7
  binding signal: 1.15 fold enrichment (6-mer frequency, TF over GST control)
ELF5
  binding signal: 1.14 fold enrichment (6-mer frequency, TF over GST control)
ETV3
  binding signal: 1.23 fold enrichment (6-mer frequency, TF over GST control)
ETV6
  binding signal: 1.26 fold enrichment (6-mer frequency, TF over GST control)
